Results on 14 compounds are retold here after PubChem BioAssay (NCI).

Some test systems named below: DU-145 prostate; K-562 leukemia; MALME-3M melanoma; MDA-MB-231 breast; RXF 393 renal; SF-268 CNS; SF-295 CNS; SF-539 CNS; UACC-257 melanoma; M14 melanoma.
Assay in all cases: NCI-60 one-dose screen, 48 h (100 = growth as untreated, 0 = no growth, -100 = all killed)
What all share (details): 10 µM

This is part of a sample that, as a whole, favours compounds with a hit. Of some 83,000 tested, about 20% had one in any assay.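 Testing used 96-well plates and a 48-hour single-concentration exposure. Example: -40 means 40% of the starting cells died.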 A number with no mark means an inactive call. Calls of active or inactive are those of the source. Rule for the calls: active = growth percent below 10; inactive = the rest.

For `O=C(O)c1ccnc(Br)c1`, the growth with DU-145 prostate was 111%; in the experiment with K-562 leukemia, 109%; in the experiment on MALME-3M melanoma it was 107%; with MDA-MB-231 breast, 115%; in the experiment on RXF 393 renal it was 106%; with SF-268 CNS, 107%. Also, the growth is 100% in the experiment on SF-295 CNS, 97.5% in the experiment on SF-539 CNS, 104% with UACC-257 melanoma and 107% with M14 melanoma.

Take `NC(N)=Nc1cc2ccccc2c2ccccc12`: the growth with DU-145 prostate was 84.9%; with K-562 leukemia it was 62.3%; in the experiment with MALME-3M melanoma, 76.2%; in the experiment with MDA-MB-231 breast, 80.1%; in the experiment with RXF 393 renal it was 78.8%; with SF-268 CNS it was 82.6%. The growth in the experiment on SF-295 CNS is 55.9%; with SF-539 CNS, 89.1%; with UACC-257 melanoma, 1.37% (active); in the experiment with M14 melanoma it was 85%.

Consider `Cc1ncc(C#N)c(N)n1`, for which the growth with DU-145 prostate is 114%; in the experiment on K-562 leukemia, 120%; with MALME-3M melanoma, 93.8%; in the experiment on MDA-MB-231 breast, 98.9%; in the experiment with RXF 393 renal it was 89.6%; with SF-268 CNS, 107%. In addition, the growth with SF-295 CNS was 98%; with SF-539 CNS, 105%; in the experiment on UACC-257 melanoma, 106%; in the experiment on M14 melanoma it was 95.9%.

As for `O=[N+]([O-])c1ccc(/C=C/C=C/c2ccccc2)c(Cl)c1`, the growth in the experiment with DU-145 prostate was 109%; in the experiment on K-562 leukemia, 91.8%; in the experiment with MALME-3M melanoma, 116%; with MDA-MB-231 breast, 89.6%; in the experiment with RXF 393 renal it was 103%; in the experiment with SF-268 CNS, 111%. In addition, the growth is 98.7% in the experiment with SF-295 CNS, 99% with SF-539 CNS, 95.1% in the experiment with UACC-257 melanoma and 106% in the experiment on M14 melanoma.

In the case of `CC(C)=NNc1ccc([N+](=O)[O-])cc1[N+](=O)[O-]`, the growth in the experiment on DU-145 prostate is 89.8%; in the experiment on K-562 leukemia it was 60.2%; with MALME-3M melanoma, 159%; in the experiment on MDA-MB-231 breast, 82.4%; in the experiment with RXF 393 renal, 109%; with SF-268 CNS it was 85.1%. Also, the growth with SF-295 CNS was 69.8%; in the experiment with SF-539 CNS, 95.6%; in the experiment on UACC-257 melanoma it was 101%; in the experiment with M14 melanoma, 74.3%.

With `O=C(/C(=N/O)c1ccccc1)c1ccccc1`, the growth is 111% in the experiment on DU-145 prostate; 120% with K-562 leukemia; 82% with MALME-3M melanoma; 98.5% in the experiment on MDA-MB-231 breast; 102% in the experiment with RXF 393 renal; 100% with SF-268 CNS. Further, the growth with SF-295 CNS was 94.4%; with SF-539 CNS, 104%; with UACC-257 melanoma it was 97%; in the experiment with M14 melanoma, 108%.

For the compound `CC1(C)/C(=C\CO)C2CCC1C2` (stereo not given), the growth with DU-145 prostate is 120%; in the experiment on K-562 leukemia, 105%; with MALME-3M melanoma, 103%; in the experiment on MDA-MB-231 breast, 112%; in the experiment on RXF 393 renal, 113%; with SF-268 CNS, 111%. In addition, the growth was 120% with SF-295 CNS, 109% with SF-539 CNS, 132% in the experiment with UACC-257 melanoma and 103% in the experiment on M14 melanoma.

On to `CCN(CC)C(=O)/C=C(/C)c1ccccc1`, for which the growth was 117% with DU-145 prostate; 107% in the experiment with K-562 leukemia; 111% in the experiment on MALME-3M melanoma; 108% in the experiment on MDA-MB-231 breast; 96.7% in the experiment on RXF 393 renal; 104% in the experiment on SF-268 CNS. Also, the growth is 100% with SF-295 CNS, 107% with SF-539 CNS, 110% in the experiment on UACC-257 melanoma and 104% with M14 melanoma.

In the case of `FC(F)(F)c1ccc2c(c1)N(CCCN1CCN(C3CC3)CC1)c1ccccc1S2`, the growth was 2.25% (active) with DU-145 prostate; 24.5% in the experiment with K-562 leukemia; 96.7% in the experiment with MALME-3M melanoma; 83% in the experiment on MDA-MB-231 breast; 80.7% with RXF 393 renal; -4.95% (active) in the experiment on SF-268 CNS. For the same compound, the growth in the experiment with SF-295 CNS was 3.21% (active); in the experiment with SF-539 CNS, 94.2%; in the experiment on UACC-257 melanoma, 74.4%; in the experiment with M14 melanoma, 34.3%.

For `O=c1[nH]cc(Cl)cc1O`, the growth was 96.8% in the experiment on DU-145 prostate; 48% with K-562 leukemia; 91.2% in the experiment with MALME-3M melanoma; 77.8% in the experiment on MDA-MB-231 breast; 107% in the experiment with RXF 393 renal; 79% in the experiment on SF-268 CNS. For the same compound, the growth in the experiment with SF-295 CNS was 82.4%; in the experiment with SF-539 CNS it was 96%; in the experiment on UACC-257 melanoma it was 92.3%; in the experiment on M14 melanoma it was 86.6%.

As to `O=c1[nH]n(-c2ccccc2)c(=O)cc1Cl`, the growth in the experiment with DU-145 prostate was 116%; with K-562 leukemia, 103%; in the experiment on MALME-3M melanoma, 99.9%; with MDA-MB-231 breast, 97.2%; with RXF 393 renal it was 113%; with SF-268 CNS, 101%. The growth was 114% in the experiment on SF-295 CNS, 97.7% in the experiment on SF-539 CNS, 97.1% in the experiment on UACC-257 melanoma and 106% in the experiment on M14 melanoma.

Turning to `NC(C(=O)O)c1ccc([N+](=O)[O-])cc1` (stereo not given), the growth in the experiment with DU-145 prostate is 109%; in the experiment on K-562 leukemia, 113%; in the experiment with MALME-3M melanoma it was 121%; with MDA-MB-231 breast, 90.2%; in the experiment on RXF 393 renal, 118%; in the experiment with SF-268 CNS, 105%. The growth in the experiment on SF-295 CNS was 104%; in the experiment on SF-539 CNS, 89.3%; in the experiment with UACC-257 melanoma, 111%; with M14 melanoma, 99%.

With `O=c1cc(-c2ccccc2)[nH]c2c1CCCC2`, the growth was 21.2% with DU-145 prostate; 23.2% in the experiment on K-562 leukemia; 31.6% in the experiment on MALME-3M melanoma; 33.8% in the experiment with MDA-MB-231 breast; -21.7% (active) in the experiment with RXF 393 renal; 57.3% in the experiment on SF-268 CNS. Further, the growth is 18.1% with SF-295 CNS, 3.77% (active) with SF-539 CNS, 46.9% in the experiment on UACC-257 melanoma and 8.23% (active) in the experiment on M14 melanoma.

For the compound `COc1ccc(OC)c(/C=C2\CCc3ccccc3C2=O)c1`, the growth is 55.5% in the experiment with DU-145 prostate; 18.3% with K-562 leukemia; 63.4% in the experiment with MALME-3M melanoma; 52.9% with MDA-MB-231 breast; 60.3% in the experiment on RXF 393 renal; 56.3% in the experiment on SF-268 CNS. The growth is 32% in the experiment on SF-295 CNS, 26% with SF-539 CNS, 75.3% with UACC-257 melanoma and 15% with M14 melanoma.
